The list is not random: actives were taken first. Their share in the collection is about 2%.
CtBP-E1A inh – qHTS Assay for Inhibitors of the CtBP/E1A Interaction. activity change, % (no concentration beside the values). AlphaScreen GST-E1A/His-CtBP binding, 1536-well; hits give low values. AID 651724, 2012. CtBP / adenovirus E1A interaction (AlphaScreen). hit rate 0.49% among 340,000
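In 5 uL wells, 23 nL compound meets equimolar GST-E1A and His-CtBP (5X stock 125 nM each) for 2 h, 37 °C. Beads (5X, 50 ug/mL) then 1 h, 37 °C, dark.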
KCNH2 WT inh – qHTS for Inhibitors of KCHN2 3.1: Wildtype qHTS. Voltage-gated inwardly rectifying potassium channel KCNH2 (Homo sapiens), Q12809. U2OS, BacMam KCNH2, thallium flux FluxOr; hits give low values. activity change, % at 1.84 µM. hit rate 0.37% among 340,000;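 active = maximum activity change below -70%; inconclusive = maximum activity change between -70% and -50%; inactive = maximum activity change above -50%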
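U2OS cells transduced with wild-type KCNH2 virus are loaded with FluxOr dye for 45 min, and thallium flux is measured in kinetic reads before and after stimulation buffer. Rate constants are normalized to DMSO controls.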
Six1-Eya2 inh – qHTS Assay for Inhibitors of the Six1/Eya2 Interaction; Homeobox protein SIX1 (Homo sapiens) + Protein phosphatase EYA2 (Homo sapiens), …; AlphaScreen GST-Six1/His-Eya2 binding, biochemical; hits give low values; activity change, % (concentration not given with the values); hit rate 0.56% among 360,000; AID 651725, 2012
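Six1/Eya2 binding was read as AlphaScreen signal after compounds were pinned into GST-Six1 plus His-tagged Eya2 (5X stock 250/500 nM) in pH 8.0 Tris/NaCl/TCEP buffer, beads added, then incubated 1 h, 37 C, dark.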
KCNH2 3.1 block – qHTS for Inhibitors of KCHN2 3.1: Mutant qHTS | Potassium voltage-gated channel subfamily H member 2, brain isoform KCNH2 3.1 (human) | U2OS KCNH2 3.1, thallium flux FluxOr; hits give low values | activity change, % (tested at about 1.8 µM) | hit rate 0.95% among 340,000 | AID 720553, 2013;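 active = maximum activity change below -70%; inconclusive = maximum activity change from -70% to -50%; inactive = maximum activity change above -50%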;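 also: thallium influx rate constant from kinetic fluorescence after stimulation buffer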
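Thallium flux read-out: FluxOr dye with Red40 quencher in HBSS/HEPES, 45 min at RT. Rate constants from kinetic reads were normalized to positive and negative DMSO controls. Cells: U2OS virally expressing the 3.1 isoform.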
KDM4E inh – qHTS Assay for Inhibitors of Human Jumonji Domain Containing 2E (JMJD2E); Potency, µM (doses to about 57.1 µM), inactives show at the highest dose activity change, negative = inhibition, usual class: inhibitors; Lysine-specific demethylase 4E (Homo sapiens), B2RXH2; hit rate 1.6% among 230,000; AID 2147, 2009; JMJD2E catalytic domain, FDH-coupled NADH fluorescence (FDH is formaldehyde dehydrogenase);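 also: potency is read from the fitted curve at half-maximal effect; 0% = wells with enzyme and -100% = buffer wells without enzyme; nearly all actives have a fitted effect of over 50% in size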
Target sequence (B2RXH2 1-337 limits assumed): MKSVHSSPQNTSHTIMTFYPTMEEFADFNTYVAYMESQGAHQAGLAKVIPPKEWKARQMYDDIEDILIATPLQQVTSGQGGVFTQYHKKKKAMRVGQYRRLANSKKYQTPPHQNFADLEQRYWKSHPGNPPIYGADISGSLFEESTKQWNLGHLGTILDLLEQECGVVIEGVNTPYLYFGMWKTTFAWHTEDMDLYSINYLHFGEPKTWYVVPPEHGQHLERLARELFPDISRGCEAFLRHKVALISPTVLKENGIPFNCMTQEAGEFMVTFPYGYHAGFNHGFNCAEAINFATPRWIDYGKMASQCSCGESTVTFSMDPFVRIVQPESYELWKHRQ
Starred values were filed as active, the others as inactive; ! = a repeat was not active. Rule as the data show it, unless noted: active = activity change below about -65%; inconclusive = mostly about -30% to -63%; inactive = weaker than that. Unless noted, % is scaled to controls: 0 for no effect and ±100 for the full control effect.

Screening Cc1ccc(NC(=O)Cn2ncn3c(cc4ccccc43)c2=O)c(C)c1 returned CtBP-E1A inh -13.3, KCNH2 WT inh -5.8, Six1-Eya2 inh -1.5 and KCNH2 3.1 block 19.8.
`O=C(NCc1nc2ccccc2[nH]1)C1=C[C@@H](c2ccc(Br)cc2)C[C@@H](OCCCCO)O1` gave CtBP-E1A inh 1.2, KCNH2 WT inh -35.2, Six1-Eya2 inh -3.3, KCNH2 3.1 block -88.7* and KDM4E inh -9.9%.
For Cc1cc2c(ncn2C)c(NS(=O)(=O)c2ccc(F)cc2)c1C the results were CtBP-E1A inh 2.8, KCNH2 WT inh -19.2, Six1-Eya2 inh 1.5 and KDM4E inh 5.2%.
Screening O=C(NC1CC1)c1c(O)c2ccccc2[nH]c1=O returned CtBP-E1A inh 11.3, KCNH2 WT inh -3.0, Six1-Eya2 inh -0.3 and KCNH2 3.1 block 1.8.
Screening COc1ccc(CNCCC(c2ccc(OC(C)C)cc2)c2ccccc2OC)cc1OC (stereo unspecified) returned CtBP-E1A inh -12.3, KCNH2 WT inh -45.3, Six1-Eya2 inh -7.3 and KCNH2 3.1 block -81.8*.
For Cc1cc(C)n(C2CC(=O)N(c3ccc(Cl)c(Cl)c3)C2=O)n1 (stereo unspecified) the results were CtBP-E1A inh 5.1, KCNH2 WT inh 0.1, Six1-Eya2 inh 5.9, KCNH2 3.1 block 0.2 and KDM4E inh -2.0%.
For Cc1ccc(-c2cc(C(=O)O)n[nH]2)s1 the results were KCNH2 WT inh 6.6, Six1-Eya2 inh -1.3, KCNH2 3.1 block 12.2 and KDM4E inh -9.5%.
For CC(C)Cn1nc(C(=O)N2CCc3ccccc32)c2ccccc2c1=O the results were CtBP-E1A inh -15.9, KCNH2 WT inh -7.1, Six1-Eya2 inh -2.7 and KCNH2 3.1 block -5.4.
For Cc1ccc(SCC(=O)NCCCN2CCOCC2)cc1 the results were CtBP-E1A inh 2.3, KCNH2 WT inh 9.3, Six1-Eya2 inh -0.5, KCNH2 3.1 block -5.9 and KDM4E inh 7.9%.
For COc1ccc(-c2cc(C#N)nc(Oc3ccc(Cl)cc3)n2)cc1 the results were CtBP-E1A inh 2.7, KCNH2 WT inh 42.7, Six1-Eya2 inh 6.3, KCNH2 3.1 block -23.8 and KDM4E inh 1.5%.
For Cc1ccc(N2C(=O)CC(n3nc(C)cc3C)C2=O)cc1 (stereo unspecified) the results were CtBP-E1A inh -10.6, KCNH2 WT inh -6.1, Six1-Eya2 inh -11.3, KCNH2 3.1 block -210.9* and KDM4E inh 6.2%.
COc1ccc(C[C@H]2CN3C(=NC[C@H]3C)N2CCNC(=O)c2ccc(C)c(Br)c2)cc1 was read as CtBP-E1A inh -4.5, KCNH2 WT inh -35.3, Six1-Eya2 inh -0.1, KCNH2 3.1 block -75.8* and KDM4E inh 10.2%.
`O=[N+]([O-])c1ccc(-c2cn(-c3ccccc3)c(=S)[nH]2)cc1` gave CtBP-E1A inh 16.2, KCNH2 WT inh -8.3, Six1-Eya2 inh 2.5, KCNH2 3.1 block -13.9 and KDM4E inh 6.2%.
O=C(Cc1c[nH]c2ccccc12)N/N=C/c1ccccc1O was read as KCNH2 WT inh -23.8, Six1-Eya2 inh -27.8, KCNH2 3.1 block 2.1 and KDM4E inh 25.1µM*.
`CC(OC(=O)c1cc(Br)ccc1O)C(=O)Nc1ccc(S(=O)(=O)N2CCCC2)cc1` (stereo unspecified) gave CtBP-E1A inh inconclusive, KCNH2 WT inh -2.8, Six1-Eya2 inh inconclusive and KCNH2 3.1 block -90.9*.
Cc1ccccc1NC(=O)COC(=O)C1C2CC3OC(=O)C1C3C2 (stereo unspecified) was read as CtBP-E1A inh 6.3, KCNH2 WT inh -254.1*, Six1-Eya2 inh 6.6 and KCNH2 3.1 block -0.5.
For Cc1onc(-c2ccccc2)c1C(=O)OCCOc1ccc([N+](=O)[O-])cc1[N+](=O)[O-] the results were CtBP-E1A inh -9.1, KCNH2 WT inh 0.4, Six1-Eya2 inh -18.1 and KCNH2 3.1 block -6.8.
For CC(C)(C)C(=O)Nc1ccnc(-c2cccnc2)n1 the results were KDM4E inh 1.7%.
For CCCCC1=CC2=CC(=O)C(C)(OC(=O)CC)C(=O)C2=CN1C1CCCCC1 (stereo unspecified) the results were CtBP-E1A inh -2.3, Six1-Eya2 inh -4.4 and KDM4E inh 28.2µM*!.
For Cc1cc(-c2nn(-c3ccccc3F)cc2CN2CCN(c3ccncc3)CC2)c(C)s1 the results were CtBP-E1A inh -24.0, KCNH2 WT inh -136.7*, Six1-Eya2 inh 4.5, KCNH2 3.1 block -135.5* and KDM4E inh 3.2%.
`Cc1ccc(-c2csc3nc(SCC(=O)N(C)C)n(Cc4ccccc4)c(=O)c23)cc1` gave CtBP-E1A inh 7.6, KCNH2 WT inh 0.7, Six1-Eya2 inh -1.2, KCNH2 3.1 block -73.8* and KDM4E inh -2.0%.
`CN(C)C1=NC[C@H](Cc2ccccc2)N1CCc1cccc(F)c1` gave KCNH2 WT inh 25.4, Six1-Eya2 inh 0.5 and KCNH2 3.1 block -49.1.
`O=C1C=CC2=C3c4cc(O)c(O)cc4C[C@@]3(O)COC2=C1` gave KDM4E inh 15.8µM*.
Screening O=C(c1ccccc1OCc1ccc(Cl)cc1)N1CCN(c2ccccn2)CC1 returned CtBP-E1A inh -11.3, KCNH2 WT inh 1.8, Six1-Eya2 inh -1.5 and KCNH2 3.1 block -21.0.
For CCc1ccc(/C(C)=N/NC(=O)c2ccccn2)cc1 the results were CtBP-E1A inh 4.7, KCNH2 WT inh 1.5, Six1-Eya2 inh -6.4, KCNH2 3.1 block -1.6 and KDM4E inh 8.7%.
Screening Cc1ccnc(N2CCCC(C(=O)NCc3cccs3)C2)n1 (stereo unspecified) returned CtBP-E1A inh 5.9, KCNH2 WT inh -4.5, Six1-Eya2 inh -0.7, KCNH2 3.1 block 1.7 and KDM4E inh 6.7%.
CCCC(=O)n1nc(-c2cccnc2)nc1N was read as CtBP-E1A inh 2.5, KCNH2 WT inh 1.4, Six1-Eya2 inh -2.1, KCNH2 3.1 block -9.5 and KDM4E inh -2.4%.
CCS(=O)(=O)Nc1ccc2c(c1)OCO2 was read as KCNH2 WT inh -7.9, Six1-Eya2 inh -12.2, KCNH2 3.1 block 0.0 and KDM4E inh 2.2%.
For COc1ccc(-c2nc(Cn3c(SCc4ccccc4F)nc4ccncc43)c(C)o2)cc1 the results were CtBP-E1A inh -7.4, KCNH2 WT inh 11.1, Six1-Eya2 inh -2.5, KCNH2 3.1 block -108.9* and KDM4E inh -14.6%.
For CCOn1c(=O)c(-c2ccc(C)cc2)[n+]([O-])c2ccccc21 the results were CtBP-E1A inh -0.9, KCNH2 WT inh 0.7, Six1-Eya2 inh 4.3 and KCNH2 3.1 block -83.7*.
